Results filed as inconclusive are left out. Activity calls are given as the source filed them. Unless noted, calls follow the shape of the dose curve; as a rule, active = well fitted curve in either direction with a large enough effect (not every such curve was filed as active); inconclusive = small, poorly fitted or top-dose-only effect, or another doubt; inactive = flat fitted curve, though single readings scatter.

The target in test [1] is Lysosomal acid glucosylceramidase (Homo sapiens) (UniProt P04062). Put plainly: Glucocerebrosidase-p2 (AID 348; in the data active = potency below about 10 µM; also: potency is read from the fitted curve at half-maximal effect). To be noted: purified GBA, blue fluorogenic substrate, 40 min. Summed up:
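Normal human glucocerebrosidase (0.2 nM) with blue fluorogenic substrate (80 uM final) in citrate/phosphate pH 5.9 with 10mM sodium taurocholate, 0.01% tween-20; 40 min RT, NaOH/glycine stop; fluorescence Ex 365/Em 440; AC50 from a titration from 0.6 nM upwards.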

In test [2] the target is Glucocorticoid receptor (Homo sapiens) (UniProt P04150). The test can be described thus: GR-GFP Redistribution (AID 450;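 active = compounds whose dose series gives a full or clear partial fitted curve of increased nuclear translocation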; also: potency is read from the fitted curve at half-maximal effect). Particulars: U2OS GR-GFP nuclear translocation, laser cytometry, 2 h.
Test [3] shares this target. Put plainly: GR-EFC Redistribution (AID 451; calls by dose curve; also: potency is read from the fitted curve at half-maximal effect). Particulars: CHO-K1 GR-EFC translocation, beta-gal luminescence, 2 h. Summed up:
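CHO-K1 cells expressing nuclear EA and GR-ED fragments of b-gal; compounds titrated up to 46 uM final, 2 h at 37 C. GR nuclear translocation read as complemented b-gal luminescence after 1 h RT detection.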

In test [4] the target is 3',5'-cyclic-AMP phosphodiesterase 4B (Homo sapiens) (UniProt Q07343). Put plainly: qHTS Assay for Inhibitors of PDE-IV (AID 607; active = well fitted activation curve with a large enough effect in the main read-out, with a control signal flat, not every such curve was filed as active; also: % of control where 0% means no effect). To be noted: HEK293 ACTOne CNG channel cells, membrane potential fluorescence; series mostly up to 22.9 µM. The method in brief:
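ACTOne HEK293 cells carry a modified cAMP-gated CNG channel and express endogenous PDE4; plated 1000 cells/well, compounds up to 22.9 uM final. Membrane-potential dye fluorescence (ex 535/em 590) was read; parental cells received 10 uM forskolin + 100 uM RO 20-1724.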

The nature of test [5]: Confirmatory qHTS for small molecule stabilizers of the endoplasmic reticulum resident proteome: Secreted ER Calcium Modulated Protein (SERCaMP) assay (AID 1508628; active = well fitted curve in the direction sought with a large enough effect; an effect the other way counts as inactive or inconclusive; also: nearly all actives have a fitted effect of over 40% in size; also: potency is read from the fitted curve at half-maximal effect). To be noted: SERCaMP secreted luciferase ER calcium/proteostasis reporter; series mostly up to 76.3 µM. The method in brief: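 Reporter secretion upon ER calcium depletion (100 nM thapsigargin, 4 h, 37C) is measured as medium luminescence with coelenterazine, after 16 h compound pretreatment of SH-SY5Y-GLuc-SERCaMP cells; primary at three concentrations up to 38.3 uM, follow-up at 11 (up to 76.6 uM).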

Test [6] in a line: AP1 Signaling Pathway (AID 357).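 Also: ME-180 reporter cells stimulated with EGF at its EC50 level; % is scaled to controls: 0 for no effect and ±100 for the full control effect.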 To be noted: ME-180 AP-1-bla reporter, EGF-induced, beta-lactamase ratio, 5 h; at 7.69 µM (top of the series) unless noted. Summed up: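 Modulation of EGF-driven AP-1 transcription was assessed with a beta-lactamase reporter in ME-180 cells. Compound and EC50 EGF were co-incubated 5 hours at 37 °C before 2.5-hour CCF4 loading at room temperature and dual-emission reading.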

Test [7] can be described thus: NFAT Signaling Pathway (AID 444).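 Also: carbachol stimulus at about its EC50 of 1 µM final; % is scaled to controls: 0 for no effect and ±100 for the full control effect.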 Particulars: Jurkat NFAT-bla M1, carbachol, beta-lactamase ratio, 5 h; at 7.69 µM (top of the series) unless noted. The method in brief: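 Jurkat cells with NFAT-driven β-lactamase reporter and co-expressed M1 receptor, stimulated with carbachol (final 1 uM, ~EC50), compound titration, 5 h at 37 °C. CCF4 loaded 1 h at RT; 460/530 nm ratio gave %activity and AC50.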

The nature of test [8]: Stat Signaling Pathway (AID 446).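 Also: ME-180 cervical cancer cells given 40 pM IL-6 alongside compound; SIE-controlled beta-lactamase reporter measured as 460/530 nm FRET emission ratio; % is scaled to controls: 0 for no effect and ±100 for the full control effect.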 To be noted: ME-180 (cervical carcinoma) SIE beta-lactamase reporter, IL-6 stimulated, 5 h; at 7.69 µM (top of the series) unless noted. Summed up:
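Compound effects on IL-6-induced STAT reporter activity were measured in ME-180 cells. After overnight culture, cells were co-treated with 40 pM IL-6 for 5 hrs before beta-lactamase substrate loading at room temperature.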

The target of test [9] is Mitogen-activated protein kinase 10 (Mus musculus) (UniProt Q61831). Put plainly: JNK3 AlphaScreen Assay (AID 530).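 Also: kinase came from lysate of stimulated human HepG2 cells; signal reports phosphorylation of biotinylated GST-cJun 1-79 at Ser73 with 10 µM ATP; % is scaled to controls: 0 for no effect and ±100 for the full control effect.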 To be noted: JNK3 lysate, c-Jun phosphorylation; series mostly up to 57.1 µM. Summed up: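 Activity was read by AlphaScreen after JNK3-containing HepG2 lysate (cytokine pre-activated) phosphorylated biotinylated GST-cJun with 10 uM ATP at room temperature. Phospho-Ser73 cJun antibody with Protein-A acceptor beads provided detection.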

Test [10] has as its target Dual specificity protein kinase CLK4 (Homo sapiens) (UniProt Q9HAZ1). Put plainly: qHTS Assay for Inhibitors of CDC-like Kinase 4 (Kinase-Glo Assay) (AID 1770; active = well fitted curve in the direction sought with a large enough effect; an effect the other way counts as inactive or inconclusive; also: % is scaled to controls: 0 for no effect and ±100 for the full control effect; nearly all actives have a fitted effect of over 65% in size). Particulars: recombinant Clk4, Kinase-Glo ATP depletion luminescence; series mostly up to 66.7 µM. The method in brief:
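Inhibition was judged from remaining ATP, measured by Ultra-Glo luciferase bioluminescence after Clk4 (25 nM) had acted on RS peptide at 1 uM ATP for 4.5 hours, room temperature.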

Test [11] shares this target. The test can be described thus: qHTS Assay for Inhibitors of CDC-like Kinase 4 (ADP-Glo Assay) (AID 1771; active = well fitted curve in the direction sought with a large enough effect; an effect the other way counts as inactive or inconclusive; also: % is scaled to controls: 0 for no effect and ±100 for the full control effect; nearly all actives have a fitted effect of over 70% in size). To be noted: recombinant CLK4, ADP-Glo luminescence; series mostly up to 80 µM. Summed up:
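Compounds are pin-transferred onto substrate mix (100 uM RS peptide, 1 uM ATP), then 25 nM Clk4 is added. After 1 hr at room temperature, ADP-Glo reagent runs 45 min, detection reagent 30 min, then luminescence is read.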

Test [12] has as its target Ubiquitin carboxyl-terminal hydrolase 1 (Homo sapiens) (UniProt O94782). The test can be described thus: Inhibitors of USP1/UAF1: Pilot qHTS (AID 504865; active = well fitted curve in the direction sought with a large enough effect; an effect the other way counts as inactive or inconclusive; also: nearly all actives have a fitted effect of over 35% in size; also: potency is read from the fitted curve at half-maximal effect). To be noted: purified USP1/UAF1, Ub-rhodamine cleavage fluorescence; series mostly up to 54.9 µM. The method in brief:
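Kinetic fluorescence assay: 1nM USP1/UAF1, 15 min compound preincubation, then 150nM Ub-Rho; 480/540 nm.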

The nature of test [13]: Primary qHTS for small molecule stabilizers of the endoplasmic reticulum resident proteome: Secreted ER Calcium Modulated Protein (SERCaMP) assay (AID 1508630; active = well fitted curve in the direction sought with a large enough effect; an effect the other way counts as inactive or inconclusive; also: potency is read from the fitted curve at half-maximal effect). To be noted: SH-SY5Y GLuc-SERCaMP (Gaussia luciferase released on ER calcium loss) secretion, thapsigargin, luminescence; series mostly up to 38.4 µM. The method in brief:
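The SH-SY5Y reporter protocol was run at 3 concentrations up to 38.3 uM (primary) or 11 concentrations (follow-up): 16 h compound, 100 nM thapsigargin for 4 h, then extracellular luciferase luminescence.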

For test [14], the target named is Cytochrome P450 1A2 (Homo sapiens) (UniProt P05177). Put plainly: p450-cyp1a2 (AID 410; calls by dose curve; also: potency is read from the fitted curve at half-maximal effect). To be noted: recombinant CYP1A2, luciferin-ME demethylation, luminescence; series mostly up to 57 µM. Summed up:
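O-Demethylation of luciferin 6' methyl ether by human CYP1A2 is monitored as luciferase luminescence. Substrate sits at Km (100uM); enzyme is 20nM. Values are scaled to 57 uM furafylline as maximal inhibition.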

Test [15] deals with Cytochrome P450 3A4 (Homo sapiens) (UniProt P08684). Put plainly: qHTS Assay for Activators of Cytochrome P450 3A4 (AID 885; active = well fitted curve in the direction sought with a large enough effect; an effect the other way counts as inactive or inconclusive; also: nearly all actives have a fitted effect of over 65% in size). To be noted: recombinant CYP3A4, Luciferin-PPXE luminescence, 60 min; series mostly up to 57.1 µM. The method in brief: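 CYP3A4 activity: Luciferin-PPXE O-dealkylation, 25uM substrate, 200mM KPO4, RT throughout. Read-out is luciferase luminescence; higher values reflect activation.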

Test [16] has as its target Dual specificity protein kinase CLK4 (Homo sapiens) (UniProt Q9HAZ1). The test can be described thus: qHTS Assay for Inhibitors of CDC-like Kinase 4 (ADP-FP Assay) (AID 1795; active = well fitted curve in the direction sought with a large enough effect; an effect the other way counts as inactive or inconclusive;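 also: recombinant human CLK4 phosphorylating RS repeat peptide at 1 µM ATP; % is scaled to controls: 0 for no effect and ±100 for the full control effect; nearly all actives have a fitted effect of over 60% in size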). To be noted: Transcreener ADP fluorescence polarization; series mostly up to 50 µM. Summed up: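 Inhibition of ADP formation by 6.25 nM Clk4 is measured using 1 uM ATP and 100 uM RS repeat peptide over one hour. Produced ADP displaces a fluorescent tracer from antibody, lowering polarization.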

A short description of test [17]: qHTS Assay for Lipid Storage Modulators (AID 1519; calls by dose curve). Particulars: Drosophila S3 cells, BODIPY lipid droplet/cell ratio, laser cytometry, cells loaded with oleic acid; for activity change, negative = inhibition: at 57.5 µM (top of the series). The method in brief:
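Cells seeded at 5,000 per well were treated with compounds over a concentration series and loaded with oleic acid (400 uM, as added). Lipid droplet fluorescence (488 nm excitation, 500-530 nm channel) was read by laser-scanning cytometry and normalized to 20 uM Triacsin C.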

Setting [18] is: measured here: cell count channel max response.
[19] abbreviates: measured here: lipid channel max response.

3',5'-cyclic-AMP phosphodiesterase 4B (Homo sapiens), sequence (Q07343 whole entry, looked up): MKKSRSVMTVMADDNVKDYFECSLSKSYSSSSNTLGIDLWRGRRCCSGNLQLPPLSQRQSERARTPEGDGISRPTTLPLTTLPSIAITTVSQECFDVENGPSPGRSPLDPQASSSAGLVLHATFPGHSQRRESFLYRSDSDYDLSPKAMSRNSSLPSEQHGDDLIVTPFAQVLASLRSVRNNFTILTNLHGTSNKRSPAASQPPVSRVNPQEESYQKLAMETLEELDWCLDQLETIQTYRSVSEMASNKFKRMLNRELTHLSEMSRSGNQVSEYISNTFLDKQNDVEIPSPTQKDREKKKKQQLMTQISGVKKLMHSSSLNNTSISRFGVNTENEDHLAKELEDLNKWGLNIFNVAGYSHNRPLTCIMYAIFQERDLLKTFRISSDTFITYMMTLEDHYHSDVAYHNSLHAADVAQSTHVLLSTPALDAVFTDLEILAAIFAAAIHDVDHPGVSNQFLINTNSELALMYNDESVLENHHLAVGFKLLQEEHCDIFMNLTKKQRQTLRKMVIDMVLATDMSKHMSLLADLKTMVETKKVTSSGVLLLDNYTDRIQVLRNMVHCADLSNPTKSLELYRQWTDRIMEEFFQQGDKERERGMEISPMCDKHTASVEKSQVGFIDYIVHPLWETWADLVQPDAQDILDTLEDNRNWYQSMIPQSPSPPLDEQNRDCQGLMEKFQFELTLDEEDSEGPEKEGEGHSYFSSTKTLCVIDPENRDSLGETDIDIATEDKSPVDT
Glucocorticoid receptor (Homo sapiens), sequence (P04150 whole entry, looked up): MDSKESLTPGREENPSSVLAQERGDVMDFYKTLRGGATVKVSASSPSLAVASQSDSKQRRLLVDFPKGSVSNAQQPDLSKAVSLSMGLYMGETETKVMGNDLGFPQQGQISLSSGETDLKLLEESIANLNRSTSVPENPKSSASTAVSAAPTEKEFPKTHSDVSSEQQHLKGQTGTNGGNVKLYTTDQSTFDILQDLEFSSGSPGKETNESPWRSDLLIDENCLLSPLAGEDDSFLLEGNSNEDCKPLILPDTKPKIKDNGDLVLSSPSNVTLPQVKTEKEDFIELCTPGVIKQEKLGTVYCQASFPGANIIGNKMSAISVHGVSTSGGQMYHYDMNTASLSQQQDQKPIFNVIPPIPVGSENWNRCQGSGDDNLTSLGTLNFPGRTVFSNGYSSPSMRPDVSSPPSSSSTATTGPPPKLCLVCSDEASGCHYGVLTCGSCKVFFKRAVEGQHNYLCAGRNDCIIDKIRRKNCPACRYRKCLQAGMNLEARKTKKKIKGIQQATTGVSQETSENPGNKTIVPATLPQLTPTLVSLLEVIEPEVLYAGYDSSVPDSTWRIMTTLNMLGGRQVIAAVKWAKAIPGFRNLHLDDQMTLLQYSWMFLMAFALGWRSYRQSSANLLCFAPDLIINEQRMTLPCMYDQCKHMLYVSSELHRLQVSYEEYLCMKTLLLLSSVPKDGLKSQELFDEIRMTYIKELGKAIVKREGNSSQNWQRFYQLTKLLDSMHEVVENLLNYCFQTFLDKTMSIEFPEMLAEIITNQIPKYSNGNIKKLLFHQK
Ubiquitin carboxyl-terminal hydrolase 1 (Homo sapiens), sequence (O94782 whole entry, looked up): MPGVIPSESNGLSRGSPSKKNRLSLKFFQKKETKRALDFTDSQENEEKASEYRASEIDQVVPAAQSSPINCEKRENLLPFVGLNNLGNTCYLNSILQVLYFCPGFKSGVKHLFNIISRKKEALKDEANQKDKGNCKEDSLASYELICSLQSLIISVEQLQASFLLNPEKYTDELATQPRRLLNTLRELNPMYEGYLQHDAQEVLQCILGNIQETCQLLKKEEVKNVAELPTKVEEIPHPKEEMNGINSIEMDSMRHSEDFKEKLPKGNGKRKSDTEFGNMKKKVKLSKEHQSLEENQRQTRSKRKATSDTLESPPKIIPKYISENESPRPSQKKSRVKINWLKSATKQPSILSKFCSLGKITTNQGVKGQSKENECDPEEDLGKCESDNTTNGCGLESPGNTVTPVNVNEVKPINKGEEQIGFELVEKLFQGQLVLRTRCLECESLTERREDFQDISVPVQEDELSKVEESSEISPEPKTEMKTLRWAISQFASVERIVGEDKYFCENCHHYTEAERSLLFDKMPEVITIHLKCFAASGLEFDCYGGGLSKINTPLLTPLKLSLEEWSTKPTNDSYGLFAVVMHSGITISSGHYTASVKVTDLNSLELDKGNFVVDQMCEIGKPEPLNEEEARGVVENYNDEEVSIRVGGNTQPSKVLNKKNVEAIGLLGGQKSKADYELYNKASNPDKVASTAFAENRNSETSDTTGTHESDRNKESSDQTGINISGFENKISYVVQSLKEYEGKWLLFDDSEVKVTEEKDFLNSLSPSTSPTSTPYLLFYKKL
Lysosomal acid glucosylceramidase (Homo sapiens), sequence (P04062 whole entry, looked up): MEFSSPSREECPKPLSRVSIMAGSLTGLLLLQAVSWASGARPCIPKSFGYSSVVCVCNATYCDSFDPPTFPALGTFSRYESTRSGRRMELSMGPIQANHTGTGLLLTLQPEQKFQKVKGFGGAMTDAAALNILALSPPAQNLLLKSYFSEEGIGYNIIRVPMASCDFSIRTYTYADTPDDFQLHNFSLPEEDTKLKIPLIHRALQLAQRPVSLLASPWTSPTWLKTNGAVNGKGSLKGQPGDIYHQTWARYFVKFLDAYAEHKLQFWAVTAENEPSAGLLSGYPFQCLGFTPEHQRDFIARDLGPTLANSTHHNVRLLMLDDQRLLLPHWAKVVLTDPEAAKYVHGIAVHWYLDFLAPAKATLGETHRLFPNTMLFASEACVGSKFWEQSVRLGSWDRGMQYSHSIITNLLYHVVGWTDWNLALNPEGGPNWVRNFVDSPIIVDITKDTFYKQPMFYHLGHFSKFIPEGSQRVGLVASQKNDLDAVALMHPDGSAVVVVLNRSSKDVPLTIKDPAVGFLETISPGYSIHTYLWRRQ
Cytochrome P450 1A2 (Homo sapiens), sequence (P05177 whole entry, looked up): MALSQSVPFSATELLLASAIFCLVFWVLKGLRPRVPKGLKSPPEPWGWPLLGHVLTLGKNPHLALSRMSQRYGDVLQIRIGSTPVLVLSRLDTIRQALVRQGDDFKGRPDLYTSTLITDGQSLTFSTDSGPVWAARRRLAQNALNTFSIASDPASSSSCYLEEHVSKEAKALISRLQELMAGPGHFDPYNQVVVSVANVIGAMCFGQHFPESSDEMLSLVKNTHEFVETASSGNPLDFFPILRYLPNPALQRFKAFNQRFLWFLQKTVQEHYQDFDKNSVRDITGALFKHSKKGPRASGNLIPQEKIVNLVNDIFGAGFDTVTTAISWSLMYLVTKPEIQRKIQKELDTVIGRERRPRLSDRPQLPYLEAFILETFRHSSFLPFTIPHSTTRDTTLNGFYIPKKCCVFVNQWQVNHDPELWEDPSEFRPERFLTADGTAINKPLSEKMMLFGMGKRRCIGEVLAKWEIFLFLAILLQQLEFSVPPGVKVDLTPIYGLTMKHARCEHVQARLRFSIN
Cytochrome P450 3A4 (Homo sapiens), sequence (P08684 whole entry, looked up): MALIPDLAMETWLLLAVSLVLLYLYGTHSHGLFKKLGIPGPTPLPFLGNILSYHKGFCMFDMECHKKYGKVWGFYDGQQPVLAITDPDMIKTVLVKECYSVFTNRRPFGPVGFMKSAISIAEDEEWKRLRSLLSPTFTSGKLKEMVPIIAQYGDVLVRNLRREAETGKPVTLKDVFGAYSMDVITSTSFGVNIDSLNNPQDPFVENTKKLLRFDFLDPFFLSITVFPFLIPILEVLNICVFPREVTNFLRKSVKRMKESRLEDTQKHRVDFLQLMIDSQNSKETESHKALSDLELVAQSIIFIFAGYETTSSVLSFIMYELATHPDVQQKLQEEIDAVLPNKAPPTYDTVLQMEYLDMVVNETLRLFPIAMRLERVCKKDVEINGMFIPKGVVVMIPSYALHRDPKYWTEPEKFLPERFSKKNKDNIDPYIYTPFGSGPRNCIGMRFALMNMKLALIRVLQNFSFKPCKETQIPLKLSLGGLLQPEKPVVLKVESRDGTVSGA
Dual specificity protein kinase CLK4 (Homo sapiens), sequence (Q9HAZ1 whole entry, looked up): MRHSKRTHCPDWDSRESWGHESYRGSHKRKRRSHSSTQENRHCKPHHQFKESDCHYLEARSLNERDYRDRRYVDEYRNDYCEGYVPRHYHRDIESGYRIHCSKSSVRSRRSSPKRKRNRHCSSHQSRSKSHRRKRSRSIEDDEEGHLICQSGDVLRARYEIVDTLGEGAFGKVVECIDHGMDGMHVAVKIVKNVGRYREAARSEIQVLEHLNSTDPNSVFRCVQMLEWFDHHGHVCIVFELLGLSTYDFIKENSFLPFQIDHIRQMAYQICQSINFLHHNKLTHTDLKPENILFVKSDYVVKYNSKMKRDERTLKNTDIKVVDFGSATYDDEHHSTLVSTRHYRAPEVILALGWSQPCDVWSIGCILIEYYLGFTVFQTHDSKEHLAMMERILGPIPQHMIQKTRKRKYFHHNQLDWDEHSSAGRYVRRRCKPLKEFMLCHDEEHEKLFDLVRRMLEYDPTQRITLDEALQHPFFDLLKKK

Take `O=c1c(-c2ccccc2)nc2cnc(N3CCNCC3)nc2n1Cc1cccs1`: the Potency in test [1] is > 11.4 µM (inactive); in [2], > 9.22 µM (inactive); in test [3], > 46 µM (inactive). The Potency entry in test [4] and in test [5] was “inactive” in each case.
Consider `COc1ccc(Oc2ncc3nc(CCc4ccccc4)c(=O)n(C[C@H]4CCCO4)c3n2)cc1`, for which the results for the activity change, negative = inhibition in test [6] and in test [7] were -25.6% (inactive) and -6.61% (inactive), respectively. Besides, the activity, negative = inhibition in test [8] is -17.3% (inactive). The Potency in test [2] is > 9.22 µM (inactive); in test [3], > 46 µM (inactive); in test [13], 35.5 µM (active). In test [9], the compound was classed as inactive. Besides, the Potency result in test [4], in test [10], in test [11] and in test [12] was “inactive” each time.
Take `Cc1ccccc1-c1nc(N2CCN(C)CC2)c2ccccc2n1`: the Potency in test [1] is > 11.4 µM (inactive); in test [14], 3.98 µM (active); in [2] it was > 46 µM (inactive); in test [3], > 46 µM (inactive); in [12], 28.2 µM (active); in test [5] it was 20 µM (active). For the same compound, the activity change, negative = inhibition was 5.49% (inactive) in test [6] and 0.11% (inactive) in test [7]. In addition, the activity, negative = inhibition in test [8] is 0.381% (inactive). For the same compound, in test [9], the compound was called inactive. Also, the Potency result in test [15], in test [10], in test [11] and in test [16] was “inactive” each time.
Consider `CN1CCN(c2nc(-c3cccc(C#N)c3)nc3ccccc23)CC1`, for which the Potency in test [1] was > 11.4 µM (inactive); in test [14], 1.58 µM (active); in test [2], > 46 µM (inactive); in [3], > 46 µM (inactive); in [5] it was 12.6 µM (active). The activity change, negative = inhibition in test [6] was 9.54% (inactive); in [7] it was -2.42% (inactive). In addition, in test [8], the activity, negative = inhibition was 21.4% (inactive). Further, the result in [9] was inactive. Further, in test [15], the Potency entry is “inactive”.
As to `Cc1cccc(CNc2cc(-c3ccccc3CN(C)C)ncn2)c1`, the Potency is > 11.4 µM (inactive) in [1], 25.1 µM (active) in test [14], > 46 µM (inactive) in test [2] and > 46 µM (inactive) in [3]. The activity change, negative = inhibition in test [6] was 9.15% (inactive); in test [17], 2.35% (inactive). For the same compound, the activity, negative = inhibition in test [8] was 11.7% (inactive). In addition, the call in [9] was inactive. Moreover, the Potency entry in test [15] and in test [12] was “inactive” in each case. Also, the figures for the max response in test [17] (setting [18]) and in [17] (setting [19]) were 2.52% and 10%, respectively.
For the compound `COc1cc2c(cc1OC)C1CCC3=C([C@H](C)OC3=O)N1CC2` (stereo not given in full), in test [13], the Potency result is “inactive”.
For `COCCn1c(=O)c(-c2ccccc2)nc2cnc(OCc3ccccc3)nc21`, the Potency was > 11.4 µM (inactive) in test [1], > 9.22 µM (inactive) in test [2], > 46 µM (inactive) in test [3] and 39.8 µM (active) in test [5]. Moreover, the activity change, negative = inhibition was -11.6% (inactive) in test [6] and 0.0505% (inactive) in test [7]. Also, the activity, negative = inhibition in test [8] is -5.1% (inactive). Further, the Potency result in test [4] is “inactive”.
For `CC1=CC(=O)OC1Cc1ccc2ccccc2n1` (stereo not given), in test [13], the Potency entry is “inactive”.
With `O=c1c(-c2ccccc2)nc2cnc(N3CCNCC3)nc2n1C1CC1`, the Potency in [1] is > 11.4 µM (inactive); in [14] it was 3.98 µM (active); in [2] it was > 9.22 µM (inactive); in test [3], > 46 µM (inactive); in test [5], 39.8 µM (active). The activity change, negative = inhibition in [6] is 27.1% (inactive); in test [7] it was 100% (inactive); in test [17], 5.31% (inactive). The outcome in [9] was inactive. Besides, the Potency entry in test [4] and in [15] was “inactive” throughout. For the same compound, the figures for the max response in [17] (setting [18]) and in test [17] (setting [19]) were 32.7% and 42.5%, respectively.

These data come from PubChem BioAssay (NCATS).
